# According to PubChem BioAssay (EPA / NIEHS):
# Active and inactive are the calls of the source. Rule for the calls: active = hit-call score of the fitted dose curve at least 0.9, where 1 is the maximum; inactive = score below 0.9.
# Legend:
# Conditions in all cases: mRNA level, 48 h; actives raise or lower the signal
# [1] = read-out: Tumor necrosis factor receptor superfamily member 6 (Homo sapiens) (UniProt P25445); experiment: LTEA_HepaRG_FAS: Life Technologies and Expression Analysis (LTEA) Assay for Fas cell surface death receptor (FAS) using HepaRG (AID 2283447)
# Procedure, shortened: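 Differentiated human HepaRG cells, pre-cultured 48 h, were exposed in duplicate for 48 h to 8-point half-log concentrations (top 100 uM, 0.5% DMSO) in serum-free induction medium; FAS mRNA measured by qRT-PCR, normalized to ACTB/GAPDH/POLR2A, bidirectional fit versus DMSO.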
# [2] = read-out: Cyclin D2 (CCND2), CCND2 (gene 894); experiment: LTEA_HepaRG_CCND2: Life Technologies and Expression Analysis (LTEA) Assay for Cyclin D2 (CCND2) using HepaRG (AID 2283449);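 note: CCND2 transcript measured by TaqMan qRT-PCR and normalised to three housekeeping genes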
# Procedure, shortened: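 In this HepaRG study, an eight-point concentration series (max 100 uM, 0.5% DMSO) is applied for 48 h. CCND2 mRNA change is derived by qRT-PCR normalised to ACTB, GAPDH and POLR2A.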
# [3] = read-out: Cyclin Dependent Kinase Inhibitor 1A (CDKN1A), CDKN1A (gene 1026); experiment: LTEA_HepaRG_CDKN1A: Life Technologies and Expression Analysis (LTEA) Assay for Cyclin Dependent Kinase Inhibitor 1A (CDKN1A) using HepaRG (AID 2283450)
# Procedure, shortened: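 Cryopreserved HepaRG cells were plated and cultured 48 h, then switched to serum-free induction medium. Chemicals (eight half-log concentrations, top 100 uM, 0.5% DMSO) were applied for 48 h. Lysates underwent qRT-PCR for CDKN1A with housekeeping normalization.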
# [4] = read-out: Cyclin D1 (CCND1), CCND1 (gene 595); experiment: LTEA_HepaRG_CCND1: Life Technologies and Expression Analysis (LTEA) Assay for Cyclin D1 (CCND1) using HepaRG (AID 2283451);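 for AC50: TaqMan qRT-PCR transcript level normalised to ACTB GAPDH and POLR2A housekeeping genes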
# Procedure, shortened: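 Human liver HepaRG line; 48 h dosing, 8 conc. ≤100 uM, 0.5% DMSO; TaqMan qRT-PCR mRNA, 3 housekeeping genes; bidirectional curve fit vs DMSO.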
# [5] = read-out: catalase (CAT), CAT (gene 847); experiment: LTEA_HepaRG_CAT: Life Technologies and Expression Analysis (LTEA) Assay for catalase (CAT) using HepaRG (AID 2283452);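 for AC50: TaqMan qRT-PCR signal normalized to ACTB GAPDH and POLR2A housekeeping genes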
# Procedure, shortened: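 Differentiated HepaRG cells in serum-free induction medium were dosed 48 h in duplicate, eight half-log concentrations from 100 uM in 0.5% DMSO. Transcript measured by TaqMan qRT-PCR, normalised to ACTB/GAPDH/POLR2A, fitted bidirectionally against DMSO.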
# [6] = read-out: flavin-containing dimethylaniline monooxygenases 3 (FMO3), FMO3 (gene 2328); experiment: LTEA_HepaRG_FMO3: Life Technologies and Expression Analysis (LTEA) Assay for flavin-containing dimethylaniline monooxygenases 3 (FMO3) using HepaRG (AID 2283453);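 for AC50: FMO3 transcript by TaqMan qRT-PCR normalized to ACTB GAPDH and POLR2A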
# Procedure, shortened: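 Eight-point concentration-response in serum-free HepaRG cultures (top 100 uM, 0.5% DMSO, 48 h). Read-out: FMO3 mRNA level normalized to three endogenous control genes, fitted bidirectionally versus vehicle.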
# [7] = read-out: Cytochrome P450 (CYP1A1), CYP1A1 (gene 1543); experiment: LTEA_HepaRG_CYP1A1: Life Technologies and Expression Analysis (LTEA) Assay for Cytochrome P450 (CYP1A1) using HepaRG (AID 2283454)
# Procedure, shortened: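 Induction of CYP1A1 mRNA in a human hepatic cell line was measured 48 h after dosing, with 1 mM phenobarbital as induction positive control and 0.5% DMSO vehicle as baseline for bidirectional curve fitting.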
# [8] = read-out: CFLAR gene, CFLAR (gene 8837); experiment: LTEA_HepaRG_CFLAR: Life Technologies and Expression Analysis (LTEA) Assay for CFLAR gene using HepaRG (AID 2283455)
# Procedure, shortened: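 Gain- or loss-of-signal changes in CFLAR transcript were fitted bidirectionally relative to 0.5% DMSO. Cells (HepaRG, duplicate wells) were dosed for 48 h across eight half-log concentrations topping at 100 uM; quantitation by TaqMan qRT-PCR.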
# [9] = read-out: Forkhead box O1 (FOXO1), FOXO1 (gene 2308); experiment: LTEA_HepaRG_FOXO1: Life Technologies and Expression Analysis (LTEA) Assay for Forkhead box O1 (FOXO1) using HepaRG (AID 2283456)
# Procedure, shortened: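 Using one lot of HepaRG hepatic cells kept in 0.5% DMSO, the team applied test chemicals in duplicate, half-log dilutions from 100 uM, for 48 h. Expression, normalised to ACTB/GAPDH/POLR2A, was compared with vehicle in either direction.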
# [10] = read-out: growth arrest and DNA damage 45 (GADD45A), GADD45A (gene 1647); experiment: LTEA_HepaRG_GADD45A: Life Technologies and Expression Analysis (LTEA) Assay for growth arrest and DNA damage 45 (GADD45A) using HepaRG (AID 2283458)
# Procedure, shortened: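 Eight-point concentration-response in HepaRG cells: 48 h chemical exposure, 0.5% DMSO vehicle, top dose 100 uM. Normalized qRT-PCR mRNA readout with bidirectional fitting relative to DMSO.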
# [11] = read-out: Forkhead box O3 (FOXO3), FOXO3 (gene 2309); experiment: LTEA_HepaRG_FOXO3: Life Technologies and Expression Analysis (LTEA) Assay for Forkhead box O3 (FOXO3) using HepaRG (AID 2283459)
# Procedure, shortened: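 Gene-expression endpoint: FOXO3 transcript level by qRT-PCR in HepaRG cultures treated 48 h with chemicals up to 100 uM (half-log, 0.5% DMSO vehicle).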
# [12] = read-out: ABC Transporter (ABCB1), ABCB1 (gene 5243); experiment: LTEA_HepaRG_ABCB1: Life Technologies and Expression Analysis (LTEA) Assay for ABC Transporter (ABCB1) using HepaRG (AID 2283460)
# Procedure, shortened: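 Human liver HepaRG line treated 48 h with up to 100 uM compound (eight half-log points, 0.5% DMSO); ABCB1 mRNA change fitted bidirectionally against DMSO controls.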
# [13] = read-out: growth arrest and DNA damage 45 (GADD45B), GADD45B (gene 4616); experiment: LTEA_HepaRG_GADD45B: Life Technologies and Expression Analysis (LTEA) Assay for growth arrest and DNA damage 45 (GADD45B) using HepaRG (AID 2283461)
# Procedure, shortened: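 Values are bidirectional concentration-response fits against 0.5% DMSO controls. Underlying data: qRT-PCR mRNA levels in human HepaRG liver cells treated 48 h in serum-free induction medium, eight concentrations topping at 100 uM.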
# [14] = read-out: ABC Transporter (ABCC3), ABCC3 (gene 8714); experiment: LTEA_HepaRG_ABCC3: Life Technologies and Expression Analysis (LTEA) Assay for ABC Transporter (ABCC3) using HepaRG (AID 2283462)
# Procedure, shortened: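 Differentiated HepaRG liver cells receive test chemicals at eight concentrations (max 100 uM) for 48 h. Expression of ABCC3 is quantified by qRT-PCR against ACTB, GAPDH and POLR2A, and activity is fitted in both directions against the DMSO control.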
# [15] = read-out: ABC Transporter (ABCB11), ABCB11 (gene 8647); experiment: LTEA_HepaRG_ABCB11: Life Technologies and Expression Analysis (LTEA) Assay for ABC Transporter (ABCB11) using HepaRG (AID 2283463)
# Procedure, shortened: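 Using HepaRG cultures held in 0.5% DMSO, chemicals were tested at half-log dilutions from 100 uM for 48 h. Induction or suppression of ABCB11 mRNA, normalized to ACTB, GAPDH and POLR2A, was fitted bidirectionally against vehicle.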
# [16] = read-out: ABC Transporter (ABCC2), ABCC2 (gene 1244); experiment: LTEA_HepaRG_ABCC2: Life Technologies and Expression Analysis (LTEA) Assay for ABC Transporter (ABCC2) using HepaRG (AID 2283464)
# Procedure, shortened: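 Gene expression of ABCC2 was determined by qRT-PCR in HepaRG cells exposed 48 h to chemicals (highest 100 uM, half-log dilutions). Activity was fitted in both directions relative to 0.5% DMSO vehicle.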
# [17] = read-out: Broad substrate specificity ATP-binding cassette transporter ABCG2 (Homo sapiens) (UniProt Q9UNQ0); experiment: LTEA_HepaRG_ABCG2: Life Technologies and Expression Analysis (LTEA) Assay for ABC Transporter (ABCG2) using HepaRG (AID 2283465)
# Procedure, shortened: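 Gene expression of ABCG2 in HepaRG liver cells is quantified by qRT-PCR following 48 h exposure across an eight-point series topping at 100 uM. Values come from bidirectional fitting relative to DMSO vehicle.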
# [18] = read-out: ATP-citrate lyase (ACLY), ACLY (gene 47); experiment: LTEA_HepaRG_ACLY: Life Technologies and Expression Analysis (LTEA) Assay for ATP-citrate lyase (ACLY) using HepaRG (AID 2283466)
# Procedure, shortened: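 ACLY expression changes in human HepaRG liver cells are quantified by qRT-PCR after 48 h exposure to test chemicals (maximum 100 uM, half-log steps). Values are fitted in both directions relative to 0.5% DMSO vehicle.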
# [19] = read-out: Fatty acid synthase (Homo sapiens) (UniProt P49327); experiment: LTEA_HepaRG_FASN: Life Technologies and Expression Analysis (LTEA) Assay for Fatty Acid Synthase (FASN) using HepaRG (AID 2283448)
# Procedure, shortened: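 In human HepaRG cultures, 48 h chemical exposure (up to 100 uM, 0.5% DMSO) preceded TaqMan qRT-PCR of FASN.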
# Sequence of Fatty acid synthase (Homo sapiens) (P49327 whole entry, looked up): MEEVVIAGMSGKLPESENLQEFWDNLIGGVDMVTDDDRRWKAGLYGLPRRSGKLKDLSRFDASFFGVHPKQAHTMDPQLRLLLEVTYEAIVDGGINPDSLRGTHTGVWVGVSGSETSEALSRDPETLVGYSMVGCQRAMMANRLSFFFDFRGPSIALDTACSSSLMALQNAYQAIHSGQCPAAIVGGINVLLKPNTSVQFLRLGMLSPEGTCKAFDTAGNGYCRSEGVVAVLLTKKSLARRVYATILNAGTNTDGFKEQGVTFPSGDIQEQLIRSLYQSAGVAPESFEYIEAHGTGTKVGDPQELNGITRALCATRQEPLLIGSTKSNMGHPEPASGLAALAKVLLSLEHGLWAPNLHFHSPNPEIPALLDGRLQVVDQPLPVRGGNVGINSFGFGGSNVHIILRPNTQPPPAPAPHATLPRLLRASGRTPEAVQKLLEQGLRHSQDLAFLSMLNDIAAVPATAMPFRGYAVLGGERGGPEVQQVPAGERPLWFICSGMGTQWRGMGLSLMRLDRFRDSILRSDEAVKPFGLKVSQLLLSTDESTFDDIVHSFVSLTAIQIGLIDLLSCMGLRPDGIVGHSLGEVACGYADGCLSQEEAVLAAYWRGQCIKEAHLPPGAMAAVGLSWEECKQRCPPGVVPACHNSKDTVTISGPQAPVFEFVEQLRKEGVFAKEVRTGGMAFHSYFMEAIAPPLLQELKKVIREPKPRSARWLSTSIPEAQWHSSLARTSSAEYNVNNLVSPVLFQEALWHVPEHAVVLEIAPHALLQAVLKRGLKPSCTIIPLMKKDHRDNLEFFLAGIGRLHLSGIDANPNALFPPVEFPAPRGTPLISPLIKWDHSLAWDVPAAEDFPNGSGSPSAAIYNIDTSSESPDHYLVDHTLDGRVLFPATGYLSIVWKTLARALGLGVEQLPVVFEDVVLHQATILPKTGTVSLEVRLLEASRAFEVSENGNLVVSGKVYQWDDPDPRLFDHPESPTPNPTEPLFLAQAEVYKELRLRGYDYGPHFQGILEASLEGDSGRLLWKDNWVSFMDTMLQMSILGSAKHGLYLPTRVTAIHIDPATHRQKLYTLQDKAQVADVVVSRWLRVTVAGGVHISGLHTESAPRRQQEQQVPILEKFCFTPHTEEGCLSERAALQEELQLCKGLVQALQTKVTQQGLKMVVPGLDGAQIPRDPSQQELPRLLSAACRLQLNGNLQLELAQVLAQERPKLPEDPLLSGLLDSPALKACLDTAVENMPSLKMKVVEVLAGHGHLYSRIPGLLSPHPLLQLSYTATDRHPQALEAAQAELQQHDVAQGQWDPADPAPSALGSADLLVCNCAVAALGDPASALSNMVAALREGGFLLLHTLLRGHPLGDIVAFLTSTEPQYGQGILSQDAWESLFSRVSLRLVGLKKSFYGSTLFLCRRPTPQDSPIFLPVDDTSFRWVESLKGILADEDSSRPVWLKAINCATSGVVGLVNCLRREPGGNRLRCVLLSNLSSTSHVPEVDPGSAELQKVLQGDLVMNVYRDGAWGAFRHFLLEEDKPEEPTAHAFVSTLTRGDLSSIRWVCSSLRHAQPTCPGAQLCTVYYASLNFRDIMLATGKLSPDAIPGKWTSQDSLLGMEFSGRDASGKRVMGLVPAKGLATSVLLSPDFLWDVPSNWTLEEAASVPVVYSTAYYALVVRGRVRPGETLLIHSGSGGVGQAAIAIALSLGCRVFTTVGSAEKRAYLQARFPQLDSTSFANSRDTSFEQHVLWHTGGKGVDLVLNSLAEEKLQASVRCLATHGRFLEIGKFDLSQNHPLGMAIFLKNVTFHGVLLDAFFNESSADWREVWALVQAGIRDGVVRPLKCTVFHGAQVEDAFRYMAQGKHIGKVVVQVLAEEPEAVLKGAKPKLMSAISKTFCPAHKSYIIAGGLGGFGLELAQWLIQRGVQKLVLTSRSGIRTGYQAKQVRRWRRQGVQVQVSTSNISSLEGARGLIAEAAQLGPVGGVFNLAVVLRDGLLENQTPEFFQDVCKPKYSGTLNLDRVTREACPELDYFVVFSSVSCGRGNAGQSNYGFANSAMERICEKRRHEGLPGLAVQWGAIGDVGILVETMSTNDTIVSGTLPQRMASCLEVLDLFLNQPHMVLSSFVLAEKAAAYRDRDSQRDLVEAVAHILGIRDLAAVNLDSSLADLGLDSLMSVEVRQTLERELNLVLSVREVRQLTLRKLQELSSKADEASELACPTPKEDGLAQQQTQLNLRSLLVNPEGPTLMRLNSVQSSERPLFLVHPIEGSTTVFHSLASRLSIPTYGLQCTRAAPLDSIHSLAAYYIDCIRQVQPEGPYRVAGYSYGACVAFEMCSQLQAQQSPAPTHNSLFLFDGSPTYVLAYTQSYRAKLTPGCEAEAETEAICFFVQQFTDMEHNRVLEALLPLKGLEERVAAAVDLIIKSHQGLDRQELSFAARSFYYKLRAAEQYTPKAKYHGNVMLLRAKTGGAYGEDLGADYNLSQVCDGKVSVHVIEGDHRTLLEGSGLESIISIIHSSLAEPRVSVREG
# Sequence of Broad substrate specificity ATP-binding cassette transporter ABCG2 (Homo sapiens) (Q9UNQ0 whole entry, looked up): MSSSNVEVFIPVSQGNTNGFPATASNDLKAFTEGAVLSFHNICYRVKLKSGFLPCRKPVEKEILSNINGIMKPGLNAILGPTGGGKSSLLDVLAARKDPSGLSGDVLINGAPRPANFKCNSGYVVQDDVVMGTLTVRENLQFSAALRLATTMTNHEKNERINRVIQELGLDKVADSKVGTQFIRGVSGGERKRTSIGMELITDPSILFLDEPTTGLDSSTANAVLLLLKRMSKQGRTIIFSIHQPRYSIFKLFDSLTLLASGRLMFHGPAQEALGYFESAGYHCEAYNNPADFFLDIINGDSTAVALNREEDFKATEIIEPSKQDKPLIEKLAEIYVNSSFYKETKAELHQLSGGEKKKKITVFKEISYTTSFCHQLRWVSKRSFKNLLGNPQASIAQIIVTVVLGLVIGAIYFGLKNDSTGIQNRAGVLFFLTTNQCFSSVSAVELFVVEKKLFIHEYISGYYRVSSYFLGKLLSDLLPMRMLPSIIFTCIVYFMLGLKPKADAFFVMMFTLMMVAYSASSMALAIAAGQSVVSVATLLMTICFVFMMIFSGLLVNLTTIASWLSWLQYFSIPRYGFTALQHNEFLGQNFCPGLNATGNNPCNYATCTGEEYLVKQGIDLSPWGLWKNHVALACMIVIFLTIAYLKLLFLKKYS
smiles,measurement,setting,value
Cc1cc2c3c(c1)C(c1ccccc1)=N[C@@H](NC(=O)c1ccncc1)C(=O)N3CC2,outcome,[1],inactive
same,outcome,[2],inactive
same,AC50,[3],50 µM (active)
same,outcome,[4],inactive
same,outcome,[5],inactive
same,AC50,[6],81.8 µM (active)
same,AC50,[7],24.4 µM (active)
same,outcome,[8],inactive
same,outcome,[9],inactive
same,outcome,[10],inactive
same,AC50,[11],50 µM (active)
same,AC50,[12],5.26 µM (active)
same,outcome,[13],inactive
same,outcome,[14],inactive
same,outcome,[15],inactive
same,outcome,[16],inactive
same,AC50,[17],10.1 µM (active)
same,AC50,[18],74.3 µM (active)
O=C(N[C@H]1CN2CCC1CC2)c1cc2ccoc2cn1,outcome,[1],inactive
same,outcome,[19],inactive
same,outcome,[2],inactive
same,outcome,[3],inactive
same,outcome,[4],inactive
same,outcome,[5],inactive
same,outcome,[6],inactive
same,AC50,[7],50 µM (active)
same,outcome,[9],inactive
same,outcome,[10],inactive
same,outcome,[11],inactive
same,outcome,[12],inactive
same,outcome,[13],inactive
same,outcome,[14],inactive
same,outcome,[15],inactive
same,outcome,[16],inactive
same,outcome,[17],inactive
same,outcome,[18],inactive
Clc1ccc(Cl)cc1,outcome,[1],inactive
same,outcome,[19],inactive
same,outcome,[2],inactive
same,outcome,[3],inactive
same,outcome,[4],inactive
same,outcome,[6],inactive
same,outcome,[7],inactive
same,outcome,[9],inactive
same,outcome,[10],inactive
same,outcome,[11],inactive
same,outcome,[12],inactive
same,outcome,[13],inactive
same,outcome,[14],inactive
same,outcome,[15],inactive
same,outcome,[16],inactive
same,outcome,[17],inactive
same,outcome,[18],inactive
CCC(C)c1cc([N+](=O)[O-])cc([N+](=O)[O-])c1O (stereo not given),AC50,[1],2.25 µM (active)
same,AC50,[19],1.16 µM (active)
same,AC50,[3],7.37 µM (active)
same,AC50,[4],11.1 µM (active)
same,AC50,[5],1.38 µM (active)
same,AC50,[6],2.51 µM (active)
same,AC50,[7],85.7 µM (active)
same,AC50,[9],3.37 µM (active)
same,AC50,[10],1.07 µM (active)
same,AC50,[11],1.77 µM (active)
same,AC50,[12],1.39 µM (active)
same,AC50,[13],10.7 µM (active)
same,outcome,[14],inactive
same,AC50,[15],1.29 µM (active)
same,AC50,[16],1.46 µM (active)
same,outcome,[17],inactive
same,outcome,[18],inactive
